Screening data: PubChem BioAssay, several laboratories
Pyk2 oligo antag: antagonists of human Pyk2 oligomerization | Q14289 | Q293 cells, Pyk2 FERM NanoBiT luminescence; stronger effect = lower value | z-score (the deposit names both 25 µM and 10 µM) | 99,000 compounds, 0.83% hits | AID 1347419;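 active = Z-score of -3 or lower, scaled per plate to the spread of control and sample wells; inactive = z-score above -3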;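 note: negative z-score means lost luminescence so less FERM oligomerization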
JNK3 inh: JNK3 (human) kinase inhibition; P53779; purified JNK3 kinase activity, HTS; inhibition, % at 8 µM; 60,000 compounds, 0.61% hits; in the data active = inhibition above about 17%;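 note: 0% = DMSO and 100% = reference inhibitor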
Target sequence (P53779 whole entry, looked up): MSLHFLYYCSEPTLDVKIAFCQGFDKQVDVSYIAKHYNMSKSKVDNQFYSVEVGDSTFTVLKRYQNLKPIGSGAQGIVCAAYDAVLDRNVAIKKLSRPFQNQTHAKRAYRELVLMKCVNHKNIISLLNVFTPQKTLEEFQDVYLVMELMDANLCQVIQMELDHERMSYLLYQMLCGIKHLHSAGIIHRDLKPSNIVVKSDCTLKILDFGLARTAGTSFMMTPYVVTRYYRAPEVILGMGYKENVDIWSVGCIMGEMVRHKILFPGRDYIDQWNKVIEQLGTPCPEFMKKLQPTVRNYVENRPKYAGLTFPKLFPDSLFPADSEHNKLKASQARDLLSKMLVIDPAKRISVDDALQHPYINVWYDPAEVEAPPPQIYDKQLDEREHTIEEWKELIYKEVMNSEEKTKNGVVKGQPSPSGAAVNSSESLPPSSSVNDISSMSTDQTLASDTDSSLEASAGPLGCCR
IL1B NFkB inh: blocks IL-1B driven NFkB nuclear translocation in HUVEC cells | 94,000 compounds, 0.43% hits | HUVEC IL-1B NFkB p65 nuclear translocation imaging | AID 796 | inhibition, % at 2 µM;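 active = inhibition above about 30% together with a positive call from visual inspection of the well image, limit read from the data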;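 note: nuclear over cytoplasmic p65 intensity ratio measured by imaging; 0% = IL-1B stimulated DMSO wells and 100% = unstimulated DMSO wells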
FAK blocker: blocks human focal adhesion kinase activity; AID 727; biochemical FAK kinase activity assay; Q05397; inhibition, %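 (tested at 7 µM)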; 97,000 compounds, 0.84% hits; in the data active = inhibition above about 19%;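 note: 0% = DMSO and 100% = reference compound high control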
IL1B cytotox: toxic to HUVEC cells under IL-1B stimulation; HUVEC cell count loss, Hoechst imaging, IL-1B stimulated; cell count reduction, % at 2 µM; 94,000 compounds, 0.41% hits;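 active = cell count reduction more than 3 SD above the screen-wide mean, cut at about 70% in these data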;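 note: normalized per plate to untreated control cells as the no-loss baseline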
NFkB transloc pot: enhances IL-1B driven NFkB nuclear translocation; activation, % at 2 µM; 94,000 compounds, 0.3% hits; HUVEC IL-1B NFkB p65 nuclear translocation imaging;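 active = activation above 40%, about the mean plus 3 SD, also judged a hit on visual image review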;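 note: percent activation is computed from the nuclear over cytoplasmic p65 intensity ratio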
Numbers without * were called inactive; nt = no result shown. Shown are actives, neighbours in structure and some others; about 2.4% of the full set was active somewhere.

SMILES | Pyk2 oligo antag | JNK3 inh | IL1B NFkB inh | FAK blocker | IL1B cytotox | NFkB transloc pot
O=C(CN1CCCN(S(=O)(=O)c2ccc(Br)cc2)CC1)Nc1ccc2c(c1)OCO2 | nt | 3.9 | 2.1 | 0.4 | 5.7 | -2.1
CCOC(=O)c1sc2cc([N+](=O)[O-])cc(SCC(=O)OC)c2c1N | -0.29 | nt | -50.7 | 3.1 | 9.0 | 50.7*
CC(=O)CSc1nc(N)c(C#N)c(-c2cccs2)c1C#N | -2.2 | nt | -8.5 | 0.9 | -15.3 | 8.5
CCc1nnc(NC(=O)c2ccncc2)s1 | -0.08 | -0.4 | nt | nt | nt | nt
Fc1ccccc1/C=C1\CCCC2=C1Nc1nnnn1C2c1ccccc1F (centres undefined) | -1.39 | nt | 3.7 | 0.9 | 12.6 | -3.7
CCCCCCC(=O)N(O)C1CC(=O)N(c2ccc(Br)cc2)C1=O (centres undefined) | 0.12 | 3.7 | -47.8 | -0.3 | 12.3 | 47.8*
Cc1ccc(S(=O)(=O)Cn2nnnc2C(c2ccccc2)N2CCN(c3ccccc3)CC2)cc1 (centres undefined) | -0.82 | nt | 56.8* | -3.0 | 22.8 | -56.8
O=C(OCn1ncc(Cl)c(Cl)c1=O)c1ccc(F)cc1 | nt | nt | 93.2* | -1.1 | 28.8 | -93.2
Oc1c(/C=N/c2ncn[nH]2)ccc2ccccc12 | 0.14 | -1.9 | -47.4 | -1.3 | 16.9 | 47.4*
Cn1c(C(=O)NCCCN2CCCCCC2)cc2c(=O)n(C)c3ccccc3c21 | nt | 0.2 | 0.9 | 12.6 | 21.5 | -0.9
O=C(OCn1ncc(Cl)c(Cl)c1=O)c1ccccc1Cl | 0.85 | nt | 90.3* | -0.7 | -6.4 | -90.3
O=C(NCCCO)c1ccc2[nH]c3c(c2c1)CCCC3 | 1.51 | nt | -82.9 | -1.1 | -14.4 | 82.9*
N#Cc1c(/N=C/c2ccccc2)oc(-c2ccccc2)c1-c1ccccc1 | -0.22 | nt | -9.3 | -1.6 | -3.2 | 9.3
NC(=O)C1(N2CCCCC2)CCN(CC(=O)Nc2cc(Cl)ccc2Cl)CC1 | 0.25 | 3.3 | 99.0* | -1.5 | 79.5* | -99.0
Cc1ccc(Nc2c([N+](=O)[O-])cc(C(=O)N3CC(=O)Nc4ccccc43)cc2[N+](=O)[O-])c(C)c1 | -3.37* | nt | 1.7 | 3.8 | -46.0 | -1.7
O=C(/C=C/c1ccccc1)Nc1ncn[nH]1 | 0.12 | nt | 1.1 | -10.0 | 3.1 | -1.1
O=C(NCc1cccs1)C1CCCN(S(=O)(=O)c2cnc[nH]2)C1 (centres undefined) | nt | -0.1 | -10.3 | -5.6 | 3.0 | 10.2
COCc1[nH]nc2c1C(c1sccc1C)C(C#N)=C(N)O2 (centres undefined) | 0.36 | -5.4 | 2.2 | 6.7 | -3.4 | -2.2
CSc1nnc(-c2ccco2)c(-c2ccco2)n1 | -0.59 | 0.5 | 8.9 | 8.0 | -1.3 | -8.9
COc1ccc(/C=N/n2c(N)nc3ccccc32)cc1OC | -0.45 | 47.9* | 1.2 | 14.5 | 1.4 | -1.2
O=C(Cc1ccc(NS(=O)(=O)c2ccc(F)cc2)cc1)NCc1ccccc1 | -1.1 | nt | -33.8 | 0.6 | 7.4 | 33.8
CCc1nnc(NC(=O)CSc2nnc(-c3cccnc3)n2CCc2ccccc2)s1 | -0.69 | -2.5 | -42.7 | -2.9 | -31.2 | 42.7*
O=C1CN(C(=O)c2ccccc2F)c2ccccc2N1 | -0.59 | -2.4 | 0.4 | 1.1 | 21.3 | -0.4
COc1ccc(-c2cn3cccnc3n2)cc1NC(=O)c1ccc(Br)o1 | -3.18* | nt | -3.2 | -5.4 | 0.0 | 3.2
Cc1ccc(OCC(=O)N2CCCCC2)c(Br)c1 | -0.94 | -2.2 | 97.0* | 0.2 | 87.1* | -97.0
CC(=O)Nc1nc(S(=O)(=O)c2ccc(C)cc2)c(Cl)s1 | -1.8 | nt | -6.1 | -3.6 | -23.7 | 6.1
O=C(CSc1nnc(Cc2cc(=O)[nH]c(=O)[nH]2)n1-c1ccccc1)NCC1CCCO1 (centres undefined) | 0.15 | 4.7 | 14.7 | -3.3 | 92.8* | -14.7
COc1ccc(NC(=O)C2CC(=O)n3cnnc3S2)cc1 (centres undefined) | 0.5 | nt | -11.6 | 1.0 | 5.1 | 11.6
COC(=O)C1CN(S(=O)(=O)c2ccc(C)cc2)CCN1S(=O)(=O)c1ccc(C)cc1 (centres undefined) | -3.69* | 4.6 | -11.5 | -0.2 | -34.5 | 11.5
